# Source: PubChem BioAssay (National Center for Advancing Translational Sciences (NCATS))
# KB-3-1 cytotox: qHTS assay for MDR1-selective chemotherapeutics: Primary screen using the parental adenocarcinoma cell KB-3-1; KB-3-1 viability, CellTiter-Glo ATP luminescence, 72 h; Potency, µM (doses to about 46.1 µM), most hits filed as cytotoxic; 1.4% of 400,000 active; further: on the % scale 0 is the no-effect control and ±100 the full control effect; nearly all actives have a fitted effect of over 60% in size
#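 Multi-concentration cytotoxicity screen in KB-3-1 cells grown in DMEM lacking phenol red with 10% FBS. After 72 h at 37 °C with compound, ATP-dependent luminescence was recorded.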
# MCF10A rereplic: A quantitative high throughput screen for small molecules that induce DNA re-replication in MCF 10a normal breast cells; MCF 10A DNA re-replication, Hoechst nuclear intensity, 48 h; Potency, µM (doses to about 46.1 µM), inactives show at the top dose activity, positive = re-replication, actives largely listed as activators; 2.9% of 350,000 active; AID 624296, 2012; further: % of control where 0% means no effect; nearly all actives have a fitted effect of over 50% in size
# KB-V1 cytotox: qHTS assay for MDR1-selective chemotherapeutics: Primary screen using the drug-selected MDR subline cells KB-V1. KB-V1 MDR cells viability, CellTiter-Glo, 72 h. Potency, µM (titrated, usually from 46.1 µM), actives largely listed as cytotoxic. 3.4% of 400,000 active; further: on the % scale 0 is the no-effect control and ±100 the full control effect; nearly all actives have a fitted effect of over 60% in size
#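 KB-V1, DMEM (no phenol red) + 10% FBS; cpd pin-transferred, titration series; 72 h, 37 degrees C; CellTiter-Glo, luminescence. Data normalized, curve-fit.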
# SW480 rereplic: A quantitative high throughput screen for small molecules that induce DNA re-replication in SW480 colon adenocarcinoma cells; SW480 DNA re-replication, Hoechst DNA content imaging, 48 h; Potency, µM (titrated, usually from 46.1 µM), without a hit: top-dose re-replication activation, most hits filed as activators; 1.8% of 340,000 active; further: % of control where 0% means no effect; nearly all actives have a fitted effect of over 55% in size
#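 SW480 cells exposed to compounds for 48 hr at 37 C, 5% CO2, then Hoechst-stained 40 min. Nuclear DNA content imaged by fluorescence scanning (405 nm excitation, 500-530 nm emission); re-replication scored as increased high-intensity nuclei.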
# ELG1 repair inh: qHTS screen for small molecules that inhibit ELG1-dependent DNA repair in human embryonic kidney (HEK293T) cells expressing luciferase-tagged ELG1 | HEK293T ELG1-luciferase reporter, luminescence, 16 h; DNA damage induced by 5-fluorouridine | 2.3% of 330,000 active | AID 504467, 2011 | Potency, µM (series often up to 46.1 µM), without a hit: at the highest dose activity change, negative = inhibition, most hits filed as inhibitors; further: on the % scale 0 is the no-effect control and ±100 the full control effect; nearly all actives have a fitted effect of over 55% in size
#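 HEK293T cells expressing luciferase-tagged ELG1 (2,000/well) received 5-Fluorouridine plus compound or DMSO for 16 hr at 37 °C. Luciferase was read by ONE-Glo luminescence after 30 min at room temperature.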
# Active calls of the source: *; i = inactive; ? = inconclusive; · = not tested or not shown; [ ] = remark or other dose. Rows were chosen to be rich in hits. Some 8.1% of all compounds tested hit in one or more screens of this group. The call rests on the fitted dose curve; in most records, active means well fitted curve in the direction sought with a large enough effect; inconclusive means small, poorly fitted or top-dose-only effect, or another doubt; inactive means no such curve, though single readings can be large; an effect the other way counts as inactive or inconclusive. Potency means the concentration at half of the fitted maximal effect.
SMILES,KB-3-1 cytotox,MCF10A rereplic,KB-V1 cytotox,SW480 rereplic,ELG1 repair inh
Cc1ccc2nc(-c3ccccc3)c(CN3CCN(c4ccccc4F)CC3)n2c1,i,?,i,15%,-16%
OCCNCc1ccc(OCc2ccc(Cl)cc2Cl)cc1,i,?,i,4.1µM*,?
Cc1cc(C)c2c(=O)[nH]n(C3CCOC(C)(C)C3)c2n1 (stereo not given),i,-1%,i,-3%,?
c1ccc(N2CCN(c3cccc(-c4cc5ccccc5s4)n3)CC2)nc1,i,·,i,·,·
COC(=O)c1c(C)n(-c2ccccc2)c2ccc(O)cc12,?,?,21µM*,?,?
CN(C)CCC(=O)C(Cc1ccccc1)c1ccccc1 (stereo not given),i,4.1µM*,?,?,·
CN(CC(=O)Nc1ccccc1Br)C(=O)c1ccccc1-c1nc2ccccc2s1,i,22%,i,0%,21µM*
Cc1ccc(C(C(=O)NCc2ccccc2)N(Cc2ccco2)C(=O)c2snc(C(N)=O)c2N)o1 (stereo not given),i,?,?,-1%,?
CC(=NCc1ccco1)c1c(C)[nH]n(-c2nc3ccccc3s2)c1=O,?,30%,?,-3%,?
COc1ccc(C(C)=O)cc1CSc1nc2ccccc2c(=O)n1-c1ccccc1C,i,4%,21µM*,4%,-24%
CCCCN1CC(N2CCN(C3CCN(C)CC3)CC2)CS1(=O)=O (stereo not given),i,·,i,·,·
Cc1ccc(OCC(=O)Nc2sc3c(c2C#N)CCC3)cc1,i,-4%,i,3%,?
COc1ccc(NS(=O)(=O)c2cc(NC(=O)c3ccc(=O)[nH]c3)ccc2C)cc1,i,11%,?,5%,?
Cc1ccc(-n2ncc3c(=O)[nH]c(SCC(=O)N4CCC(C)CC4)nc32)cc1C,i,11%,i,0%,-2%
O=S(=O)(c1ccc2c(c1)C(=NO)c1cc(S(=O)(=O)N3CCCCC3)ccc1-2)N1CCCCC1,1.2µM*,2.1µM*,5.2µM*,12µM*,?
Cc1ccc(NC(C)C(=O)N/N=C/c2ccc([N+](=O)[O-])s2)cc1 (stereo not given),?,18%,i,?,?
CCCOc1ccc(-c2nc(C#N)c(N3CCC(C(N)=O)CC3)o2)cc1,i,?,23µM*,-1%,-13%
Cc1cc(C)nc(NC(=NCCc2c[nH]c3ccccc23)NC(=O)Nc2cccc([N+](=O)[O-])c2)n1,i,8%,i,?,5.2µM*
CCOC(=O)c1ccc(Nc2ncnc3c2cnn3C)cc1,i,0%,i,2%,-7%
COC(=O)/C=C/c1ccccc1S(=O)(=O)N(Cc1ccccc1)Cc1ccco1,3.3µM*,2.1µM*,7.3µM*,4.1µM*,-23%
Cc1ccc(C)c(NC(=O)c2cc(S(=O)(=O)N3CCCCC3)c[nH]2)c1,i,-2%,i,-9%,4%
COc1ccc(NC(=O)CN(C)Cc2c(F)cccc2Cl)cc1S(=O)(=O)N1CCCCC1,i,-1%,?,1%,?
CCCC(=O)Nc1ccc(-c2nc3cc(C)ccc3o2)cc1,i,-1%,i,-5%[9.22 µM],?
Cc1c(OCC(=O)NC2CC(C)(C)NC(C)(C)C2)ccc2c1oc(=O)c1ccccc12,i,2%,i,13µM*,18%
O=C(NCC(=O)N1CC=C(c2ccccc2)CC1)c1ccc(OC(F)F)cc1,?,8.2µM*,13µM*,?,?
CCC(OC(=O)c1cc2sccc2n1C)C(=O)NCC1CCCO1 (stereo not given),i,6%,23µM*,-4%,?
Oc1ccc(Cl)cc1/C=C/c1ccc2cccc(O)c2n1,?,?,i,21µM*,-3%
CCCCCCCC/C=C\CCCCCCCC(=O)NCc1ccc(O)c(OC)c1,·,24µM*,·,-4%,·
